PLK1 PBD inh = qHTS for Inhibitors of PLK1-PDB (polo-like kinase 1 - polo-box domain): Primary Screen. Plk1 PBD binding of FITC phosphopeptide, fluorescence polarization. Potency, µM, most hits filed as inhibitors. 360,000 tested, 2.8% active. AID 720504, 2013; further: series mostly up to about 57 µM; nearly all actives have a fitted effect of over 65% in size
TSG101-PTAP inh = qHTS Assay for Iinhibitors of HIV-1 Budding by Blocking the Interaction of PTAP/TSG101; Fluorescence polarization, FITC-PTAP peptide / Tsg101 binding; Potency, µM (highest dose often 115 µM), actives largely listed as inhibitors; 340,000 tested, under 10 active; active means well fitted inhibition curve with a large enough effect in the main read-out, with a control signal flat, not every such curve was filed as active; inconclusive means small, poorly fitted or top-dose-only effect, or effect the other way, or a change in a side signal; inactive means no such curve, though single readings can be large or run the other way
Target sequence (Q99816 whole entry, looked up): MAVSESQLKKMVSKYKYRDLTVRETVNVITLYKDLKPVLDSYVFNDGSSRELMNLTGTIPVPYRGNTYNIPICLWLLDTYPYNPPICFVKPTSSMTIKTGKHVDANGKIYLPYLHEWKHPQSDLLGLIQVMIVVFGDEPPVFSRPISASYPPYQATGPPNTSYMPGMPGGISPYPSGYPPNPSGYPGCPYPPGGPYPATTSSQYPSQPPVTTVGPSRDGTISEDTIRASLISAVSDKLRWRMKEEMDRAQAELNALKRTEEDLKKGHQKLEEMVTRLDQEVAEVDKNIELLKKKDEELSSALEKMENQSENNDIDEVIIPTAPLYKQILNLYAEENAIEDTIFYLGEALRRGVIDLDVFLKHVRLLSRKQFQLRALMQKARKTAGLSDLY
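FP read-out: FITC-PTAP peptide, 50 nM final, binding Tsg101 binding domain, 10 uM final; 20 min, r.t.; 10 mM HEPES pH 7.5, 0.15 M NaCl, 0.01% Tween 20, 3 mM EDTA, 0.1 mM TCEP.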
uPA generation = qHTS for Inhibitors of Cell Surface uPA Generation | cell surface uPA generation assay, qHTS | Potency, µM (highest dose often 38.3 µM), actives largely listed as inhibitors | 330,000 tested, 0.31% active; active means well fitted inhibition curve with a large enough effect; inconclusive means small, poorly fitted or top-dose-only effect; inactive means no such curve, though single readings can be large or run the other way; tested in mouse RAW 264.7 cells; further: nearly all actives have a fitted effect of over 55% in size
TSHR antag = Antagonists of the Thyroid Stimulating Hormone Receptor: HTS campaign. Thyrotropin receptor (Homo sapiens), P16473. TSHR-expressing cells, TSH-stimulated cAMP HTRF, 2 h; stronger effect = lower value. 330,000 tested, 0.2% active. activity change, negative = inhibition, % at 11.5 µM;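 active means activity change below a set negative limit, meaning inhibition stronger than a set level, cut at about -70% in these data; inconclusive means activity change between two set negative limits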
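Competitive HTRF cAMP read-out (cryptate anti-cAMP antibody, cAMP-d2; 30 min, room temperature) in freshly harvested TSHR cells. Compounds added before TSH at EC80 (4nM final), followed by 2 hours' incubation at 37 deg C.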
VDR inhibitor = Inhibitors of the vitamin D receptor (VDR): qHTS | Vitamin D3 receptor (Homo sapiens), P11473 | VDR-SRC2-3 peptide fluorescence polarization, 2 h | Potency, µM, most hits filed as inhibitors | 400,000 tested, 0.93% active
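Fluorescence polarization assay of small-molecule disruption of VDR binding to coregulator peptide SRC2-3. Compounds and controls pin-transferred, then read after 2 h incubation at ambient room temperature.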
A number is an active result; 0 = inactive; ? = inconclusive; - = not tested or not shown; ! = not confirmed by another sample. In the library only some 3.1% were active in any assay of this set; here they are far more common. Unless noted, the call rests on the fitted dose curve; in most records, active means well fitted curve in the direction sought with a large enough effect; inconclusive means small, poorly fitted or top-dose-only effect, or another doubt; inactive means no such curve, though single readings can be large; an effect the other way counts as inactive or inconclusive.

SMILES	PLK1 PBD inh	TSG101-PTAP inh	uPA generation	TSHR antag	VDR inhibitor
CCCC(=O)Nc1sc(C(=O)OC)c(C)c1C(N)=O	21µM	0	0	0	0
C/C(=N\Nc1ccc(Cl)c(C(=O)O)c1)c1cc2ccccc2o1	0	0	0	0	0
CCc1ccc(S(=O)(=O)c2nnn3c2nc(Nc2ccc(NC(C)=O)cc2)c2sccc23)cc1	-	-	-	-	0
COc1cccc(-c2nc(N(C)C)c3ccccc3n2)c1	-	-	-	-	56µM
CCC(=O)OCOc1ccc(/C=C2/CCC(CN(C)C)C2=O)cc1 (centres undefined)	4.74µM	0	0	-	10µM
O=C(Nc1ccc2nc(-c3ccco3)c(-c3ccco3)nc2c1)N1CCCCCC1	24µM	0	0	0	?
COc1ccc(C2c3sc(=O)[nH]c3SC3C4CCC(C4)C23)cc1OC (centres undefined)	?	0	0	0	0
COc1cc(/C=C2\C(=N)N3N=C(N4CCOCC4)SC3=NC2=O)ccc1OC(=O)c1ccccc1	27µM	0	0	0	?
Cc1ccccc1C(=O)NC1CCN(CC(=O)Nc2ccccc2)CC1	0	0	0	0	0
O=C(NNC(=S)NC(=O)c1ccc(Br)cc1)c1cccc([N+](=O)[O-])c1	26.7µM	0	0	0	?
CCCCSCCCNC(=O)C1CCC(CNS(=O)(=O)c2c(C)cc(C)cc2C)CC1 (centres undefined)	-	-	-	-	0
CCN1CCN(c2ccc(S(=O)(=O)N3CCOCC3)cc2NC(=O)C2CCC(C(C)(C)C)CC2)CC1 (centres undefined)	0	0	4.5µM	-	0
Cc1oc(-c2ccccc2)nc1CNC(=O)NC1CCCCC1	-	-	-	-	0
COc1cccc(-n2c(-c3cccc(F)c3)nc3c(cnn3-c3ccc(C)cc3)c2=O)c1	-	-	-	-	0
Cc1cccc(N2C(=O)CC(Sc3ncn[nH]3)C2=O)c1 (centres undefined)	26.7µM	0	0	0	0
COc1ccc(NC(=O)c2nc(C)c(C3(C)CC(c4cccnc4)=NO3)s2)cc1 (centres undefined)	0	0	1.6µM	0	0
COc1cc(C2c3sc(=O)[nH]c3SC3C(=O)N(c4ccc(Br)cc4)C(=O)C32)ccc1O (centres undefined)	0	0	0	0	0
CC1(C)CC(=O)C(C(c2ccc3c(c2)OCO3)C2C(=O)CC(C)(C)CC2=O)C(=O)C1	17µM	-	-	-	-
COc1ccccc1N1CCN(c2ccc(=O)n(CC(=O)O)n2)CC1	-	-	-	-	0
O=C(O)C(c1ccccc1)N1C(=O)/C(=C\c2ccc(-c3ccc(Br)cc3)o2)SC1=S (centres undefined)	0	?	0	0	?
NC(Cc1ccc(Cl)cc1)C(=O)O (centres undefined)	-	-	-	0	0
O=C(O)c1ccc(-c2ccccc2)[nH]1	0	0	0	0	0
COC(=O)C1Sc2[nH]c(=O)sc2C2c3ccccc3OC(=O)C12 (centres undefined)	0	0	0	0	0
COc1ccc(-c2cc(C(=O)Oc3ccccc3)c3cc(C)ccc3n2)cc1	-	-	-	-	0
O=C(Cc1ccc2c(c1)CCCC2)Nc1ccccc1Br	23.8µM	0	0	0	0
SMILES	PLK1 PBD inh	TSG101-PTAP inh	uPA generation	TSHR antag	VDR inhibitor
CCOC(=O)c1cc(C#N)c(Oc2cccc(C(F)(F)F)c2)nc1-c1ccccc1	24µM	0	0	0	0
CCCNS(=O)(=O)c1ccc(CCC(=O)NCc2ccco2)cc1	29.9µM	0	0	0	0
COc1ccc(C2CC(=O)c3cc(-c4nc(-c5ccc(C)cc5)cs4)c(=O)[nH]c3C2)cc1 (centres undefined)	-	-	-	-	0
COc1ccc(OC)c(-n2c(=O)c3ccccc3c3ccccc3c2=O)c1	?	0	0	0	0
Cc1c(Cl)cccc1Nc1ccccc1C(=O)O	0	0	0	0	44.7µM!
CCOC(=O)CNC(=O)CSc1ncnc2c1cnn2-c1ccc(Cl)cc1	23.8µM	0	0	0	0
COc1cc(C(=O)NC(=S)Nc2ccc(Cl)cn2)cc(OC)c1OC	23.8µM	0	0	0	?
N/C(=N\OC(=O)c1ccc(Cl)cc1Cl)c1ccccn1	?	0	2.8µM	0	0
O=C(N/C(=C/c1ccccc1)C(=O)N1CCCCC1)c1ccccc1	0	0	0	0	0
Cc1ccc(-n2c(=O)c3c4c(sc3n(Cc3cc(=O)n5cc(Cl)ccc5n3)c2=O)CCC4)cc1C	-	-	-	-	0
O=C(/C=C/c1cc[n+](CC(=O)c2ccc3cccc4c3c2CC4)cc1)c1ccc2cccc3c2c1CC3	19µM	0	0	0	0
Cc1nnc(NC(=O)c2ccc(N3CCCC3=O)cc2)s1	0	0	0	0	0
COc1cc(/C=C(\C#N)C(=O)NC2CCCCC2C)ccc1OS(=O)(=O)c1ccc(C)cc1 (centres undefined)	0	0	0	0	79µM
CC(=O)c1cnc2nc(SCc3ccc(C)cc3)nn2c1C	24µM	0	0	0	?
CC(=O)c1ccc(S(=O)(=O)N2CCN(C(C)=O)CC2)cc1	0	0	0	0	0
Clc1ccccc1-c1nn2c(Cn3cnc4ccccc43)nnc2s1	24µM	0	0	0	0
CCOc1ccc(-n2c(SCC(=O)Nc3cc(C)on3)nc3c(c2=O)SCC3)cc1	0	0	0	-85	0
COC(=O)C(C(=O)OC)C1CCCCC1NS(=O)(=O)c1ccc(C)cc1 (centres undefined)	0	-	-	-	-
CCOC(=O)C(=O)N(C)c1c(CC)nc2c(OCc3ccccc3)cccn12	0	-	-	-	-
CCOC(=O)c1c(NC(=O)c2cc(CC)on2)sc(C)c1C	-	-	-	-	79µM
C[C@]12CCC(=O)C=C1CC[C@@H]1[C@@H]2[C@@H](O)C[C@@]2(C)[C@H]1CC[C@]2(O)C(=O)COP(=O)(O)O	-	-	-	-	0
CCCCNC(=O)c1nn(C)c2c1CSc1ccccc1-2	-	-	-	-	0
COc1ccc(COc2cc(-c3cccc(OC)c3)nc3ccc(N)cc23)cc1	0	0	1.1µM	0	0
COc1cc(NC(=O)CN2C(=O)C(c3ccc(C)cc3)=NC23CCCCC3)cc(OC)c1	-	-	-	-	0
O=C1CC(c2ccccc2)CC(=O)C1CS(=O)(=O)c1ccccc1 (centres undefined)	0	0	0	0	31.6µM
SMILES	PLK1 PBD inh	TSG101-PTAP inh	uPA generation	TSHR antag	VDR inhibitor
CC(=O)Nc1cccc(C(=O)/C=C/c2ccc(/C=C/C(=O)c3cccc(NC(C)=O)c3)cc2)c1	-	-	-	0	-
CSc1nn(Cc2cccc(Cl)c2)c(N(C(C)=O)C(C)=O)c1S(=O)(=O)c1ccccc1	-	-	-	-	0
COc1ccccc1N(CC(=O)N1CCOCC1)S(C)(=O)=O	0	0	0	0	0
O=C(O)c1ccc2c(c1)C(=O)N(c1cccc(C(=O)/C=C/c3ccccc3)c1)C2=O	42µM	0	0	0	?
COc1ccc(C(=S)N2CCOCC2)cc1OS(=O)(=O)c1ccccc1[N+](=O)[O-]	?	0	0	0	0
CCn1c(CC(=O)Nc2ccc(OC)cc2)nnc1SCC(=O)N1CCOCC1	0	-	0	0	0
Cc1ccc2nc(N(Cc3cccnc3)C(=O)c3cccs3)sc2c1	-	-	-	-	0
Cn1c(=S)c2[nH]c(SCCN)nc2n(C)c1=O	27µM	0	0	-	0
